Rows were chosen to be rich in hits. Some 2.5% of all compounds tested hit in one or more screens of this group.
TWEAK Fn14 block – TWEAK-Fn14 signaling inhibition. TWEAK-stimulated Fn14 reporter cells, luciferase luminescence, 8 h. inhibition, % at 10 µM. 2% of 360,000 active. AID 1159606; in the data active = inhibition above about 50%
EWS-Fli block – inhibitors of EWS/Fli oncoprotein transcriptional activity; A673 NR0B1-luciferase reporter, viability-normalised; inhibition, % at 12.6 µM; 0.67% of 350,000 active; AID 651661;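 active = mean inhibition of at least 50% after viability correction, with every replicate also passing that limit; inconclusive = mean reaches 50% but only one of two replicates passes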;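 note: firefly luciferase signal divided by Alamar Blue viability fluorescence both relative to DMSO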
TROY NFkB inh – blocks TROY-dependent signaling in reporter cells; 0.98% of 360,000 active; Q293 LMP1-TROYcd NF-kB luciferase reporter, 4 h; inhibition, % at 10 µM; AID 1347056;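 active = compounds whose plate-normalised and pattern-corrected inhibition of the luciferase reporter signal at the single screening dose is 50% or more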
EBV LMP1 NFkB – reduces LMP1-driven NF-kappaB luciferase signal. LMP1-induced NF-kappaB luciferase reporter cells, luminescence. inhibition, % at 12.5 µM. 0.69% of 350,000 active. AID 504558; in the data active = inhibition above about 41%; inconclusive = no clear call, values can overlap the other calls;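 note: 0% = neutral control wells and 100% = reference inhibitor control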
LGR2 antag – Drosophila LGR2 receptor signaling inhibition; AID 720647; 0.35% of 380,000 active; HEK293 LGR2, CRE-luciferase, bursicon-stimulated, 4 h; inhibition, % at 9.99 µM;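 active = drop in luminescence signal, shown as inhibition above about 50% in the replicate tests, limit read from the data, passing the limit was not always enough; inconclusive = probably only some replicates passing the limit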;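 note: agonist challenge used bursicon conditioned medium at about half maximal strength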
* = called active by the depositor; u = inconclusive; x = not tested or not shown; ! = not confirmed by another sample.

SMILES | TWEAK Fn14 block | EWS-Fli block | TROY NFkB inh | EBV LMP1 NFkB | LGR2 antag
COC(=O)C[C@H]1CC[C@@H]2[C@H](COc3ccc(NS(=O)(=O)c4ccccc4F)cc3C(=O)N2C)O1 | x | 3.2 | x | x | 2.1
CC(=O)Nc1ccc(NC(=O)C(C)OC(=O)/C=C/c2cnc3ccccc3n2)cc1 (stereo not given) | 23.9 | 11.0 | -7.9 | -24.1 | -9.1
CCOc1ccc2nc(SCC(=O)Nc3ccc4c(c3)OCCO4)[nH]c2c1 | -18.2 | x | 1.4 | 7.1 | x
COc1ccc(C[C@H]2CN3C(=NC[C@@H]3Cc3ccccc3)N2CCNC(=O)CCC2CCCCC2)cc1 | -19.2 | u | -7.7 | 0.4 | 82.0*
CCCOc1ccccc1N/C(=N/c1nc(C)cc(C)n1)NC(=O)COc1ccc(OC)cc1 | 53.2* | x | 18.1 | 23.7 | x
CCOc1ccc(N(C(C)C(=O)NC2CCCCCC2)S(C)(=O)=O)cc1 (stereo not given) | 90.5* | x | -20.4 | -0.8 | x
CC1(C(=O)Nc2cccc(C#N)c2)CCN1C(=O)Cc1ccc(-c2ccccc2)cc1 (stereo not given) | 57.0* | 26.6 | 22.8 | x | 10.4
N#C/C(=C\c1ccccc1[N+](=O)[O-])C(=O)NCc1ccccc1 | -2.5 | -4.9 | -16.8 | -4.1 | -4.8
COc1ccccc1C(=O)Oc1cc(N)n(S(=O)(=O)c2ccc(C)cc2)n1 | -1.1 | x | 26.1 | -1.0 | x
O=C1[C@@H]2Cc3ccccc3CN2C(=O)N1c1cccc(F)c1 | 33.8 | x | 62.1* | -13.3 | x
C[C@@H]1CCCCO[C@@H](CN(C)Cc2ccc3c(c2)OCO3)[C@@H](C)CN([C@@H](C)CO)C(=O)c2cc(NS(=O)(=O)c3ccc(Cl)cc3)ccc2O1 | x | 69.4*! | x | x | 2.9
CS(=O)(=O)N1CCc2cc(-c3csc(NC(=O)Cc4cccs4)n3)ccc21 | 79.9* | x | 18.6 | 9.6 | x
c1ccc(N2CCN(c3nc4cc5c(cc4s3)OCCO5)CC2)cc1 | 10.8 | x | -20.2 | -2.0 | x
CCCC(=O)Nc1ccc2c(c1)C(=O)N(C)[C@H]1CC[C@@H](CC(=O)NCc3ccccc3)O[C@H]1CO2 | x | 3.9 | x | x | -9.1
COc1ccc(-c2nn(-c3ccccc3)cc2/C=N/NC(=O)c2ccc(Br)o2)cc1 | 93.6* | x | 75.9* | -33.3 | x
COCCn1c(C)cc(C(=O)COC(=O)c2cccc(O)c2)c1C | 96.4* | 40.0 | 85.6* | 82.1* | 84.8*
O=C(NCCC1=CCCCC1)NC12CC3CC(CC(C3)C1)C2 | 48.4 | x | 62.6* | -73.9 | x
COc1ccc(-c2cn(CC[C@@H]3CC[C@@H](NC(=O)Nc4ccc(F)cc4)[C@@H](CO)O3)nn2)cc1 | x | -10.1 | x | x | 4.9
O=C(Cn1ncc(Cl)c(Cl)c1=O)NC1CCS(=O)(=O)C1 (stereo not given) | -13.2 | 1.0 | -8.1 | -1.2 | -7.6
Nc1ncnc(NCc2ccccc2)c1[N+](=O)[O-] | 39.5 | -15.3 | 10.8 | 24.4 | -7.9
O=C(Nc1ccccn1)c1ccc2c(=O)n3c(nc2c1)CCCCC3 | 56.1* | -4.4 | 12.8 | -4.8 | 13.2
COc1ccc(-c2nc3ccccn3c2CN2CCN(c3ccccc3F)CC2)cc1 | -16.8 | 7.7 | -47.5 | 3.8 | -7.6
CCn1c(CNC(=O)C2CCCCC2)cc2cc(C)ccc21 | 53.6* | 10.1 | 14.3 | 2.8 | -0.3
CN(C)C(=O)c1ccc(-c2ccc([C@H]3[C@@H](CO)N4CCCCN(C(=O)C5CCC5)C[C@@H]34)cc2)cc1 | x | 10.6 | x | x | x
NNc1nc2cc3c(cc2s1)OCCO3 | 52.9* | -59.8 | 30.3 | -6.5 | 4.5
SMILES | TWEAK Fn14 block | EWS-Fli block | TROY NFkB inh | EBV LMP1 NFkB | LGR2 antag
Cc1ccccc1C1NC(=O)c2ccccc2O1 (stereo not given) | 87.6* | 13.2 | -7.9 | -5.5 | 14.2
COCC(=O)Nc1ccc2c(c1)[C@H]1C[C@@H](CC(=O)NCc3ccc(Cl)cc3)O[C@@H](CO)[C@H]1O2 | x | 5.7 | x | x | -4.4
CN(C)S(=O)(=O)c1cccc(NC(=O)COc2ccccc2C(=O)Nc2ccccc2)c1 | 51.2* | 13.5 | 38.9 | 5.2 | 45.4*
Cn1cnc(S(=O)(=O)N[C@H]2CC[C@@H](CC(=O)NCC3CCCCC3)O[C@H]2CO)c1 | x | x | x | x | 7.0
COc1cc(/C=C2/C(C)=C(C#N)c3nc(N)c(C#N)c(C)c32)ccc1OCC(=O)O | x | 6.7 | x | -2.9 | 1.5
COc1ccc(N2CCN(c3ncnc4c3cnn4-c3ccc(C)cc3C)CC2)cc1 | 68.1* | 19.1 | 44.3 | 12.2 | 5.3
COc1ccccc1-n1cccc1C=O | 2.8 | 4.0 | 89.7* | 9.4 | 7.7
O=C(NC[C@H]1[C@@H](c2ccccc2)[C@@H](CO)N1CC1CCCC1)c1cccnc1 | x | 2.2 | x | x | 24.3
Cn1c(=Nc2ccc(N3CCOCC3)cc2)ccc2ccccc21 | 72.0* | x | x | 8.5 | x
COc1ccc(S(=O)(=O)Nc2ccc3c(c2)C(=O)N([C@@H](C)CO)C[C@H](C)[C@@H](CN(C)Cc2ccc(-c4ccccc4)cc2)O3)cc1 | x | -10.9 | x | x | -15.8
CCC(C(=O)NC(C)CCc1ccco1)n1nc(C)n2c(cc3occc32)c1=O (stereo not given) | 6.6 | x | 8.7 | 14.6 | x
COc1ccc(-c2cc(C(F)(F)F)n3nc(C(=O)N4CCOCC4)nc3n2)cc1 | -13.9 | x | 1.9 | 44.1* | -44.4
C[C@@H]1CN([C@H](C)CO)C(=O)c2cc(NS(=O)(=O)c3ccc(Cl)cc3)ccc2O[C@@H](C)CCCCO[C@H]1CN(C)Cc1ccc2c(c1)OCO2 | x | 14.1 | x | x | -0.6
N#C/C(=C\C=C\c1ccccc1[N+](=O)[O-])C(=O)NCc1ccccc1 | 87.8* | 41.6 | 26.1 | -82.1 | 20.6
CCCNC(=O)C[C@H]1CC[C@@H]2[C@H](COC[C@H](O)CN2C(=O)Nc2ccccc2OC)O1 | x | 1.8 | x | x | -16.4
CN(N)c1nc(C(F)(F)F)nc2ccccc12 | 1.3 | 7.0 | 8.3 | 3.1 | -9.3
COC(=O)c1c(-c2cccc3ccccc23)csc1NC(=O)Cc1ccc(OC)c(OC)c1 | 74.8* | x | 39.7 | 2.0 | x
C[C@H](NC(=O)C[C@H]1C[C@H]2c3cc(NC(=O)Nc4ccc(C(F)(F)F)cc4)ccc3O[C@H]2[C@H](CO)O1)c1ccccc1 | x | 4.8 | x | x | 6.1
CCN(CCNC(=O)c1cccc(N2CCCC2=O)c1)c1ccccc1 | 52.1* | x | 69.6* | -5.5 | x
Cc1cc(=O)[nH]c(N/N=C/c2ccccn2)n1 | -3.6 | x | -6.9 | 16.1 | 28.0
Nc1ccccc1C#Cc1ccc([N+](=O)[O-])cc1 | -22.9 | -25.0 | -73.3 | -58.3 | -114.5
NC1=C(Br)C(=O)c2ncccc2C1=O | 102.8* | 19.7 | 68.2* | 69.6* | 101.0*
Cc1c(C(=O)Nc2nonc2-c2ccc(F)cc2)oc2ccc(F)cc12 | 78.5* | 41.0 | 38.8 | 12.0 | 17.8

Screening data deposited in PubChem BioAssay by several laboratories.
